Results taken from PubChem BioAssay AID1224921 (Broad Institute, 2016).
The whole screen tested about 1,400 compounds, of which about 350 (25%) were called active. About 2% were inconclusive and are not listed. No rule for the calls is given here. These entries were drawn from the full list. Potency and affinity values are given separately.

Experiment: C. difficile growth inhibition, confirmation, 4-point retest (AID 1224921);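 also: plate controls were DMSO wells for no effect and levofloxacin 16 µg/mL wells for full effect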
Details: Clostridioides difficile clinical isolate growth, OD600, 24 h, hits give low values; at 30 µM unless noted

Max activity, inactive:
CCCC(=O)Nc1ccc2c(c1)C(=O)N(C)C[C@H](OC)[C@H](C)CN(Cc1ccc(F)cc1)[C@H](C)CO2 22.5%, CC(C)CC#Cc1ccc2c(c1)O[C@H](CN(C)Cc1ccc3c(c1)OCO3)[C@H](C)CN([C@H](C)CO)S2(=O)=O 43.6%, COc1ccccc1CNC(=O)C[C@@H]1C[C@@H]2c3cc(NC(=O)NC4CCCC4)ccc3O[C@@H]2[C@@H](CO)O1 -8.98% [at 1.8 µM], C[C@H](CO)N1C[C@H](C)[C@H](CN(C)C(=O)NC2CCCCC2)Oc2cc(C#Cc3ccc(F)cc3)ccc2S1(=O)=O 14.3%, COc1cccc(-c2ccc3c(c2)O[C@H](CN(C)Cc2cccnc2)[C@@H](C)CN([C@@H](C)CO)S3(=O)=O)c1 21.5%, CO[C@@H]1CN(C)C(=O)c2ccc(NC(=O)NC(C)C)cc2OC[C@@H](C)N(C(=O)NC(C)C)C[C@@H]1C 16.7%, C[C@H]1CN([C@@H](C)CO)S(=O)(=O)c2ccc(C#CC3CCCC3)cc2O[C@H]1CN(C)C(=O)Cc1ccccc1 16.1%, CCCNC(=O)C[C@@H]1CC[C@H]2[C@H](COc3ccc(NC(=O)c4cccc(Cl)c4)cc3C(=O)N2C)O1 -10.6% [at 8 µM], C=CCOC(=O)[C@H]1[C@@H]2C(=O)O[C@@H](c3ccccc3)[C@@H](c3ccccc3)N2[C@@H](c2ccc(OCCOC(=O)[C@H]3C[C@H]4C(=O)N5CCC[C@H]5C(=O)N4[C@H]3c3cccc(OCCO)c3)cc2)[C@]12C(=O)Nc1ccccc12 -23.8% [at 8 µM], C[C@@H]1CN([C@@H](C)CO)S(=O)(=O)c2ccc(-c3cncnc3)cc2O[C@H]1CN(C)C(=O)CC1CC1 -11% [at 8 µM], CN(C)CC(=O)N1[C@H](C#N)[C@@H](c2ccc(/C=C/c3ccccc3)cc2)[C@H]1CO 19.5%, CO[C@H]1CN(C)C(=O)c2ccc(NC(=O)c3ccccc3F)cc2OC[C@@H](C)N(CC2CC2)C[C@H]1C 9.45%, CCCNC(=O)Nc1ccc2c(c1)OC[C@@H](C)N(Cc1ccccc1)C[C@@H](C)[C@H](OC)CN(C)C2=O 40.4%, C[C@H](CO)N1C[C@H](C)[C@@H](CN(C)C(=O)c2ccccc2)OCCCC[C@H](C)Oc2ccc(NC(=O)Nc3cccc4ccccc34)cc2C1=O 39.2%, CNC[C@H]1OCCCC[C@@H](C)Oc2ccc(NC(=O)Nc3ccc(C(F)(F)F)cc3)cc2C(=O)N([C@@H](C)CO)C[C@H]1C 33.8% [at 8 µM], CNC[C@@H]1OCCCC[C@@H](C)Oc2ccc(NC(=O)Nc3cccc4ccccc34)cc2C(=O)N([C@H](C)CO)C[C@H]1C 27.3%, C[C@@H]1CCCCO[C@@H](CN(C)S(=O)(=O)c2ccccc2)[C@@H](C)CN([C@H](C)CO)C(=O)c2cc(NC(=O)Nc3ccc(C(F)(F)F)cc3)ccc2O1 12.1% [at 8 µM], CNC[C@@H]1OCCCC[C@H](C)Oc2ccc(NC(=O)Nc3ccc(C(F)(F)F)cc3)cc2C(=O)N([C@@H](C)CO)C[C@@H]1C 52.5% [at 8 µM], CNC[C@@H]1Oc2ncc(-c3ccc(OC)cc3)cc2C(=O)N([C@@H](C)CO)C[C@@H]1C 20.8%, COc1cccc(-c2ccc3c(c2)O[C@@H](CN(C)Cc2cccnc2)[C@H](C)CN([C@@H](C)CO)S3(=O)=O)c1 12.1%, Cc1ccccc1-c1ccc2c(c1)O[C@H](CN(C)Cc1ccncc1)[C@H](C)CN([C@H](C)CO)S2(=O)=O 50.8%, CO[C@H]1CN(C)C(=O)c2cc(NS(=O)(=O)c3ccc(Cl)cc3)ccc2OC[C@H](C)N(C(=O)NC(C)C)C[C@@H]1C -13.3% [at 8 µM], O=C(C[C@@H]1C[C@@H]2c3cc(NC(=O)Nc4ccc(C(F)(F)F)cc4)ccc3O[C@@H]2[C@H](CO)O1)NC1CCCCC1 -10.2% [at 0.5 µM], N#C[C@@H]1[C@@H](c2ccc(/C=C/c3ccccc3)cc2)[C@@H](CO)N1C(=O)C1CC1 27%, C[C@@H]1CN([C@@H](C)CO)C(=O)c2c(c3ccccc3n2C)-c2ccccc2CO[C@@H]1CN(C)C(=O)c1ccncc1 29.1%, COc1ccc(CN(C)C[C@@H]2OCCCC[C@H](C)Oc3ccc(NC(=O)Nc4ccc5c(c4)OCO5)cc3C(=O)N([C@H](C)CO)C[C@@H]2C)cc1 14.8%, CCCC(=O)Nc1ccc2c(c1)OC[C@@H](C)N(C(=O)c1ccccc1F)C[C@@H](C)[C@@H](OC)CN(C)C2=O 9.79%, Cc1ccccc1-c1ccc2c(c1)O[C@@H](CN(C)Cc1ccncc1)[C@H](C)CN([C@H](C)CO)S2(=O)=O 48.1%, CCCN(C)C[C@H]1OCCCC[C@H](C)Oc2ccc(NC(=O)Nc3ccc4c(c3)OCO4)cc2C(=O)N([C@@H](C)CO)C[C@@H]1C 8.67%, CCCN(C)C[C@@H]1OCCCC[C@@H](C)Oc2ccc(NC(=O)Nc3ccc(C(F)(F)F)cc3)cc2C(=O)N([C@H](C)CO)C[C@@H]1C 16.3% [at 8 µM], CCCN(C)C[C@H]1OCCCC[C@H](C)Oc2ccc(NC(=O)Nc3ccc(C(F)(F)F)cc3)cc2C(=O)N([C@@H](C)CO)C[C@H]1C 28.8% [at 8 µM], CCCN(C)C[C@H]1OCCCC[C@@H](C)Oc2ccc(NC(=O)Nc3ccc(C(F)(F)F)cc3)cc2C(=O)N([C@H](C)CO)C[C@H]1C -43.7%, CC(C)NC(=O)N[C@@H]1CC[C@H](CC(=O)NCCCN(C)C)O[C@@H]1CO -13.1%, C[C@@H]1CN([C@H](C)CO)S(=O)(=O)c2ccc(C#CC3CCCC3)cc2O[C@@H]1CN(C)Cc1cccnc1 27.7%, CCCC#Cc1ccc2c(c1)O[C@@H](CN(C)Cc1ccncc1)[C@@H](C)CN([C@@H](C)CO)S2(=O)=O -13.3% [at 8 µM], CO[C@@H]1CN(C)C(=O)c2cc(NC(=O)c3cnccn3)ccc2OC[C@@H](C)N(CCC(F)(F)F)C[C@H]1C -9.07% [at 35 µM], CCCNC(=O)Nc1ccc2c(c1)OC[C@H](C)N(Cc1ccccc1)C[C@@H](C)[C@@H](OC)CN(C)C2=O 27.8% [at 8 µM], CNC[C@H]1Oc2ncc(-c3ccc(OC)cc3)cc2C(=O)N([C@H](C)CO)C[C@@H]1C 27.6%, CO[C@H]1CN(C)C(=O)c2cc(NC(=O)c3ccccc3)ccc2OC[C@H](C)N(C)C[C@H]1C -10.6% [at 1.95 µM], CO[C@H]1CN(C)C(=O)c2ccc(NS(=O)(=O)c3ccccc3C)cc2OC[C@@H](C)N(S(C)(=O)=O)C[C@@H]1C 15%, C[C@@H]1CN([C@@H](C)CO)S(=O)(=O)c2ccc(C#CC3CCCC3)cc2O[C@@H]1CN(C)Cc1cccnc1 -18.2% [at 1.95 µM], C[C@@H]1CCCCO[C@H](CN(C)Cc2ccccc2)[C@@H](C)CN([C@H](C)CO)C(=O)c2cc(NC(=O)Nc3ccc(C(F)(F)F)cc3)ccc2O1 19.2% [at 8 µM], C[C@@H]1CCCCO[C@@H](CN(C)Cc2ccccc2)[C@H](C)CN([C@@H](C)CO)C(=O)c2cc(NC(=O)Nc3ccc(C(F)(F)F)cc3)ccc2O1 26.5% [at 1.95 µM], CO[C@@H]1CN(C)C(=O)c2cc(NC(=O)NC3CCCCC3)ccc2OC[C@@H](C)N(CCc2ccccc2)C[C@@H]1C 17.7% [at 8 µM], C[C@H](CO)N1C[C@H](C)[C@H](CN(C)Cc2ccc(-c3ccccc3)cc2)Oc2ncc(C#C[C@@H](C)O)cc2C1=O 17.2%, CO[C@@H]1CN(C)C(=O)c2ccc(NC(=O)c3ccc(Oc4ccccc4)cc3)cc2OC[C@@H](C)NC[C@H]1C -19.3% [at 2.1 µM], CC(C)CC#Cc1ccc2c(c1)O[C@@H](CN(C)Cc1cccnc1)[C@@H](C)CN([C@H](C)CO)S2(=O)=O 41.2%, C[C@H](CO)N1C[C@H](C)[C@H](CN(C)Cc2ccccc2)OCCCC[C@H](C)Oc2ccc(NC(=O)Nc3ccc(F)cc3)cc2C1=O 37.9%, C[C@@H]1CCCCO[C@H](CN(C)Cc2ccccc2)[C@H](C)CN([C@@H](C)CO)C(=O)c2cc(NC(=O)Nc3ccc(C(F)(F)F)cc3)ccc2O1 26.5% [at 1.95 µM], CC(C)C#Cc1ccc2c(c1)O[C@H](CN(C)Cc1ccncc1)[C@H](C)CN([C@H](C)CO)S2(=O)=O 8.71%, CCCNC(=O)Nc1ccc2c(c1)C(=O)N(C)C[C@H](OC)[C@@H](C)CN(Cc1ccccc1)[C@H](C)CO2 17.2%, COc1ccc(NC(=O)Nc2cccc3c2O[C@@H](CN(C)C(=O)NC2CCCCC2)[C@H](C)CN([C@H](C)CO)C3=O)cc1 7.41%, O=C(C[C@@H]1C[C@@H]2c3cc(NC(=O)CC4CC4)ccc3O[C@@H]2[C@H](CO)O1)NCCc1ccccc1 -14.8%, CCC(=O)Nc1ccc2c(c1)C(=O)N(C)[C@@H]1CC[C@H](CC(=O)NCc3ccc(OC)cc3)O[C@@H]1CO2 -3.51% [at 1.95 µM], CC(C)NC(=O)N(C)C[C@H]1Oc2cc(C#Cc3ccc(F)cc3)ccc2S(=O)(=O)N([C@@H](C)CO)C[C@@H]1C 24.4%
